This is a sample that favours compounds with a hit; in the whole collection about 17% have one here.
ClpP mod = qHTS Assay for Activators of ClpP; purified B. subtilis ClpP, FRET peptide cleavage, 20 min; Potency, µM (titrated, usually from 57.5 µM), inactives show top-dose activity change, negative = active; 340,000 compounds, 1.9% hits; active means well fitted falling curve with a large enough effect; inconclusive means small, poorly fitted or top-dose-only effect; inactive means no such curve, though single readings can be large or run the other way; further: the source files actives as falling curves though it sought activators and does not explain the sign; nearly all actives have a fitted effect of over 65% in size
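ClpP 10 microg/mL final, pH 8 Tris/KCl buffer with BSA, glycerol, Tween-20; compound pinned in; FRET-FV substrate; RT 20 min; Ex320/Em430; ΔFRET vs ADEP 5.8 microM, DMSO, no enzyme.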
DT40 TDP1 no CPT = qHTS for Inhibitors of human tyrosyl-DNA phosphodiesterase 1 (TDP1): qHTS in cells in absence of CPT; 420,000 compounds, 15% hits; DT40 Tdp1-/- hTDP1 cells, no CPT, ATP luminescence, 48 h; Potency, µM (highest dose often 46.2 µM), inactives show at the top dose activity change, negative = growth inhibition, usual class: inhibitors; further: on the % scale 0 is the no-effect control and ±100 the full control effect; nearly all actives have a fitted effect of over 55% in size
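A cellular qHTS used chicken DT40 cells lacking endogenous Tdp1 but carrying stably transfected human TDP1. Compounds were applied without camptothecin, and cell growth kinetics were judged by ATP-dependent luminescence after ≥48 hr.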
DT40 TDP1 CPT = qHTS for Inhibitors of human tyrosyl-DNA phosphodiesterase 1 (TDP1): qHTS in cells in presence of CPT; 420,000 compounds, 12% hits; Potency, µM (doses to about 46.2 µM), for inactives: at the highest dose activity change, negative = growth inhibition, hits mostly inhibitors; chicken DT40 Tdp1-/-;hTDP1 cells + 20 nM CPT, ATP luminescence, 48 h; AID 686979, 2013; further: on the % scale 0 is the no-effect control and ±100 the full control effect; nearly all actives have a fitted effect of over 55% in size
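Chicken DT40 Tdp1-/- cells complemented with human TDP1, 400 cells/well, exposed to compounds plus 20 nM camptothecin for at least 48 h at 37 C; viability read as ATP content by CellTiter-Glo luminescence.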
TDP1 block = qHTS Assay for Inhibitors of Tyrosyl-DNA Phosphodiesterase (TDP1). recombinant TDP1, AlphaScreen DNA substrate cleavage. Potency, µM (highest dose often 130 µM), inactives show at the highest dose activity change, negative = inhibition, hits mostly inhibitors. 350,000 compounds, 0.28% hits. AID 485290, 2010; further: on the % scale 0 is the no-effect control and ±100 the full control effect; nearly all actives have a fitted effect of over 40% in size
Target sequence (Q9NUW8 whole entry, looked up): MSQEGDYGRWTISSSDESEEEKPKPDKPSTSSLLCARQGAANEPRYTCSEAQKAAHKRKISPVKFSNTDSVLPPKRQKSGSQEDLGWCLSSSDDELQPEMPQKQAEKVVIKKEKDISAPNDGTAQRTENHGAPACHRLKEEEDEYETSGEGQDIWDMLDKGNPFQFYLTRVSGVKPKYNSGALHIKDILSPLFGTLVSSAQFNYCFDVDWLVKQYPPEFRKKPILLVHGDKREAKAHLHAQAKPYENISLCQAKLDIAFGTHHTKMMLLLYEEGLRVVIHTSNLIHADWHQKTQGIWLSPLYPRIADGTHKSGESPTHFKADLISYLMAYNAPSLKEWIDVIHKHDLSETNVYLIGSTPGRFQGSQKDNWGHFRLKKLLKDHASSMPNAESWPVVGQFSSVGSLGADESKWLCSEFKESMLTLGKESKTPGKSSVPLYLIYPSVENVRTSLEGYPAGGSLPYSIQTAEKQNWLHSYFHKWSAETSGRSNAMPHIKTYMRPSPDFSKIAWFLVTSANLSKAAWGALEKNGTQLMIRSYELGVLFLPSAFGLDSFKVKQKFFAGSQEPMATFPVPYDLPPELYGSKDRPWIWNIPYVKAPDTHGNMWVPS
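Tdp1 1 nM final; 15 min RT w/ cpd; substrate 15 nM, 5 min; beads 10 ug/ml, 10 min; AlphaScreen read. Neg ctrl: no enzyme.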
An asterisk follows results filed as active; ? = inconclusive; nt = not tested or not shown; [ ] = dose if it differs, or a comment. Unless noted, the call rests on the fitted dose curve; in most records, active means well fitted curve in the direction sought with a large enough effect; inconclusive means small, poorly fitted or top-dose-only effect, or another doubt; inactive means no such curve, though single readings can be large; an effect the other way counts as inactive or inconclusive. Potency means the concentration at half of the fitted maximal effect.

SMILES	ClpP mod	DT40 TDP1 no CPT	DT40 TDP1 CPT	TDP1 block
COC(=O)[C@@H]1C[C@H]1[C@@H](NC(=O)Oc1ccc(F)cc1)c1ccccc1	nt	nt	nt	1%
O=C(/C(=C/O)N=Nc1cccc(C(F)(F)F)c1)c1ccccc1	nt	?	?	-3%
COc1cccc(N2CCN(C(=O)c3c(C)oc4ncnc(N5CCCCC5)c34)CC2)c1	0%	18µM*	?	0%
C[C@@H]1CCCCO[C@@H](CN(C)C(=O)c2ccncc2)[C@@H](C)CN([C@H](C)CO)C(=O)c2cc(N(C)C)ccc2O1	-3%	2%	4%	nt
Cc1c(Cl)cccc1-n1nnc(-c2nc(-c3ccc4c(c3)OCO4)no2)c1C	-12%	?	23µM*	3%
CN1C(=O)/C(=N\OC(=O)c2cccc3ccccc23)c2ccccc21	81%	13µM*	12µM*	4%
COc1ccccc1CNc1ncnc2cc(Cl)ccc12	1%	?	?	0%
CCCCCCCNC(=O)C1(CC2CC(c3ccc(Cl)cc3)=NO2)CCN(C(=O)C2CCCC2)CC1 (stereo not drawn)	-4%	?	?	nt
CC(C)C[C@@]12C(=O)N(c3cccc(F)c3)C(=O)N1[C@H](c1ccc(Cl)cc1)[C@@H]1C(=O)N(C3CCCCC3)C(=O)[C@@H]12	-7%	-18%	-27%	0%
COCCN(C(=O)COC(=O)c1ccc(Cl)s1)c1c(N)n(Cc2ccccc2)c(=O)[nH]c1=O	1%	1%	-6%	5%
CCOc1ccc(/C=N/NC(=O)c2csc(C)c2C)c(OCC)c1	-19%	-7%	3%	6%
COc1ccc(CC(=O)NCC2CCCN(Cc3cccc(SC)c3)C2)cc1 (stereo not drawn)	nt	-14%	3%	nt
CC(C)=CCNc1ncnc2c1c(C#N)cn2C1OC(CO)C(O)C1O (stereo not drawn)	1%	4.1µM*	5.8µM*	nt
CCOC(=O)c1c(S(=O)(=O)N(C)C2CCCCC2)c(C)n(C)c1C	0%	-19%	-27%	6%
CCOC(=O)c1c(C)oc2c1c(C(c1cccnc1)N1CCOCC1)c(O)c1ccccc12 (stereo not drawn)	-1%	18µM*	?	11%
CC(C)NC(=O)C1C(c2ccc(C(F)(F)F)cc2)=Nc2ccccc2N1C(=O)c1cc2ccccc2[nH]1 (stereo not drawn)	-2%	?	?	nt
CCCCN1C(=O)C(O)(c2c(C)[nH]c3ccccc23)c2cc(Br)ccc21 (stereo not drawn)	1%	4.1µM*	5.8µM*	7%
CCOC(=O)N1CCc2c(sc(NCc3ccc(OC)c(OC)c3OC)c2C(=O)Nc2ccc(OC)cc2OC)C1	4%	16µM*	?	10%
Cc1ccc(C(=O)N2N=C(c3ccccc3O)CC2c2ccccc2)cc1 (stereo not drawn)	nt	21µM*	?	nt
O=C(Nc1ccc2c(c1)CCC2)C1CCCN(c2ncccn2)C1 (stereo not drawn)	-15%	?	-16%	6%
CCCn1c(N)c(N(CCOC)C(=O)c2cc3c(s2)CCC(CC)C3)c(=O)[nH]c1=O (stereo not drawn)	13µM*	-19%	0%	-2%[56.1 µM]
CCOC(=O)C1(Cc2ccc(OC)cc2)CCN(C(=O)C2=CCCC2)CC1	nt	18µM*	?	-1%
CCN(CC)S(=O)(=O)c1ccc(NC(=O)c2ccc(OCC3CCCO3)cc2)cc1 (stereo not drawn)	1%	15µM*	23µM*	1%
CCC(C)C(=O)Nc1nc(C)c(-c2csc(Nc3ccc(Cl)cc3)n2)s1 (stereo not drawn)	-23%	9.2µM*	16µM*	6%
O=C1NC[C@H](CCCCN2CCN(CC3CCCCC3)C(=O)C2=O)N(CC2CCCCC2)C1=O	-1%	-3%	7%	nt
O=C(O)CCCn1cc(NC(=O)c2cccc(F)c2)cn1	0%	4%	2%	0%
CC[C@H](C)[C@H](NC(=O)[C@H](CCCNC(=N)N)NC(=O)[C@@H](NC(=O)[C@H](CCCNC(=N)N)NC(=O)[C@H](CCCCN)NC(=O)[C@H](CCCNC(=N)N)NC(=O)[C@@H](NC(=O)[C@H](CC(N)=O)NC(=O)[C@@H](N)CS)[C@@H](C)O)[C@@H](C)CC)C(=O)N[C@@H](CCC(N)=O)C(=O)N[C@@H](CCCNC(=N)N)C(=O)NCC(=O)N1CCC[C@H]1C(=O)NCC(=O)N[C@@H](CCCNC(=N)N)C(=O)N[C@@H](C)C(=O)N[C@@H](Cc1ccccc1)C(=O)N[C@H](C(=O)N[C@H](C(=O)N[C@H](C(=O)NCC(=O)N[C@@H](CCCCN)C(=O)O)[C@@H](C)CC)[C@@H](C)O)C(C)C	nt	nt	nt	21%
CCN1C(=O)[C@H]2[C@@H](c3ccc(OC)cc3)N[C@]3(CCCN(Cc4ccc(F)cc4)C3=O)[C@H]2C1=O	1%	?	-25%	nt
CCN(CC(=O)NC(C)(C)C)C(=O)CCl	-1%	13µM*	21µM*	1%

Compound activity (PubChem BioAssay)
